Measured values from publication PMC4336329 (PLoS ONE, 2015).
Among all 310,000 compounds or so, about 14,000 (4.5%) showed an effect of 50% or more. Effects have a minus sign here. This is one part of a sample in which strong results are shown more often than they occur.

Biological target: human ether-à-go-go-related gene (hERG) potassium channel (human, UniProt Q12809)
Test: primary screen, population patch clamp on CHO cells stably expressing hERG; higher = less effect of the substance
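Further: peak tail current of the secondary pulse compared with the same well before compound.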

Sequence of human ether-à-go-go-related gene (hERG) potassium channel (Q12809 whole entry, looked up): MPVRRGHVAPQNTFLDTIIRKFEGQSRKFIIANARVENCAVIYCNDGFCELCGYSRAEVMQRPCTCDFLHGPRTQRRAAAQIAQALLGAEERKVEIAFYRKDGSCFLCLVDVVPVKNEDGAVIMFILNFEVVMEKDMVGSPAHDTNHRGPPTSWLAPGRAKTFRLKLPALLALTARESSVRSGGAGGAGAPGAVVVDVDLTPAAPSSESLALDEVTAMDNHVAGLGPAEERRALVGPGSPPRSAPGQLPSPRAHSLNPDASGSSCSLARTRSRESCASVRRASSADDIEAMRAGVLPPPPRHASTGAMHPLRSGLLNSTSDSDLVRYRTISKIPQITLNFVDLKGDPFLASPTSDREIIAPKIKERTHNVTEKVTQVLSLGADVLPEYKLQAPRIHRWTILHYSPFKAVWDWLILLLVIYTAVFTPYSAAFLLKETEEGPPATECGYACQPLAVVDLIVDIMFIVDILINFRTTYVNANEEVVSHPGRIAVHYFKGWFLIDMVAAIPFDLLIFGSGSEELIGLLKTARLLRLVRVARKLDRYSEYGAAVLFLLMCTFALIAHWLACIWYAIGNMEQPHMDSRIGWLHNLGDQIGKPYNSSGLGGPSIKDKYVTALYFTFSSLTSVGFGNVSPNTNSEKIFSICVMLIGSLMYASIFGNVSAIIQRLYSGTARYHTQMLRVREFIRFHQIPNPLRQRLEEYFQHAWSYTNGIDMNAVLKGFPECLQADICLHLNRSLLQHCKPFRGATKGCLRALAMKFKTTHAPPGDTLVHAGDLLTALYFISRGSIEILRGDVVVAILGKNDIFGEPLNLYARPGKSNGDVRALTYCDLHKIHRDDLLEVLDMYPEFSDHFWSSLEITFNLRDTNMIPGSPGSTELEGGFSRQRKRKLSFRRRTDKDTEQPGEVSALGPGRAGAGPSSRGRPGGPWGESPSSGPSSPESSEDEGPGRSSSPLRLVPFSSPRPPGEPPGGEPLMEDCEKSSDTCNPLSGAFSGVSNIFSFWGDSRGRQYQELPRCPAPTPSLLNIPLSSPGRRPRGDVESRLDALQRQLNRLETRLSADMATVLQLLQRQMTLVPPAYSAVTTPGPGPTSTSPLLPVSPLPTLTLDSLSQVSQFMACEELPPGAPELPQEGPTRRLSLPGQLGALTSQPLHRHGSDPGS

| Structure (SMILES) | hERG current change (%, negative = inhibition) at 10uM |
| --- | --- |
| CCOC(=O)c1c(C)[nH]c(N=Nc2ccc(OC)cc2)c1C | -0.496% |
| CC1CC(C)CN(CC(=O)NC(c2ccccc2)c2ccccc2)C1.O=C(O)C(=O)O (stereo not drawn) | -68.4% |
| C=CCn1c(=N)c(C(=O)NCCCOC)cc2c(=O)n3ccccc3nc21 | -60.1% |
| O=c1[nH]c(-c2ccc(Cl)cc2)cs1 | 9.25% |
| CCc1noc(C)c1C(=O)Nc1cccc(S(=O)(=O)N(C)c2ccccc2)c1 | -22.1% |
| COc1ccc(CN(C)C(=S)Nc2ccc(Cl)cc2)cc1 | -20.7% |
| CCC1CCCCN1CCCNC(=O)c1ccc2nc(N3CCCCC3)sc2c1 (stereo not drawn) | -34% |
| Cc1ccc(OCC(=O)NCCNC(=O)c2ccncc2)cc1C | 15.9% |
| CCOc1ccc(OCC)c(NC(=O)C2CCCN2S(=O)(=O)c2cccc3cccnc23)c1 (stereo not drawn) | -4.43% |
| O=C(Nc1ccc(Oc2ccccc2)nc1)C1CCN(Cc2cccc(F)c2)CC1 | -49.8% |
| CCOc1ccc(NS(=O)(=O)c2ccc(C(=O)NCCCN3CCCC3=O)cc2)cc1 | 7.23% |
| CCOCCn1c(SCc2ccc(F)cc2)nc2c1c(=O)[nH]c(=O)n2C | -19.5% |
| Cc1ccc2cc(CCNC(=O)c3cccc([N+](=O)[O-])c3)c(=O)[nH]c2c1 | -20.2% |
| Cc1c(C(=O)NCc2ccccc2CN2CCCC2)oc2ccc(F)cc12 | -74% |
| O=C1CC(c2ccco2)CC(O)=C1C=NCCN1CCNCC1 (stereo not drawn) | 2.1% |
| Cc1nc2ccccc2c2oc(C(=O)N3CCN(C4CCCCC4)CC3)cc12 | -64.7% |
| COc1ccc(NC(=O)C2CCN(C(=O)Nc3ccccc3)CC2)cc1S(=O)(=O)N(C)C | 12.5% |
| CCOc1ccccc1CN1CCN(Cc2ccc(C)o2)C(CCO)C1 (stereo not drawn) | -12.9% |
| COc1ccc(-n2c(SCC(=O)Nc3cc(C)on3)nc3c(c2=O)SCC3)cc1 | 12.1% |
| COc1ccc(-c2ccc3nnc(SCC(=O)NCC4CCCO4)n3n2)cc1 (stereo not drawn) | -9.98% |
| Cc1cccc(N2CCN(C3=NC(=O)C(Cc4ccccc4)S3)CC2)c1 (stereo not drawn) | -30.7% |
| CC(C)(C)c1ccc(OCC(=O)N2CCN(c3ccccn3)CC2)cc1 | -51.7% |
| COc1cccc(N2CCN(C(=O)c3nc4nc(C)cc(C)n4n3)CC2)c1 | 7.28% |

| Structure (SMILES) | hERG current change (%, negative = inhibition) at 10uM |
| --- | --- |
| CCn1c(COc2ccc(OC)cc2)nc2ccccc21 | -19.8% |
| COc1ccc(S(=O)(=O)N2CCCCCC2)cc1C(=O)NCc1cccs1 | -68.3% |
| Cc1c(C)c2ccc(O[C@@H]3O[C@H](CO)[C@@H](O)[C@H](O)[C@H]3O)c(C)c2oc1=O | 11.7% |
| O=C(CCC1CCCCC1)NNC(=O)c1cnccn1 | -4.92% |
| CCCCn1c(N)c(Sc2ccc(C)cc2)c(=O)[nH]c1=O | 2% |
| CC(=O)N1CCN(CC(=O)Nc2c(Cl)cc(Cl)cc2Cl)CC1 | -54.2% |
| CCN(C(=O)COC(=O)c1[nH]c(C)c(C(C)=O)c1C)C1CCS(=O)(=O)C1 (stereo not drawn) | -8.32% |
| Cc1ccc(NC(=O)/C(=C\c2cccnc2)NC(=O)c2ccco2)cc1 | -28.5% |
| COc1cc2ccccc2cc1C(=O)N1CCN(c2ccccc2O)CC1 | -59.7% |
| Br.Clc1ccc2nc(CN3CCCCC3)cn2c1 | -32.7% |
| CCOC(=O)C1CCN(C(=O)Cc2ccc(C)cc2)CC1 | -1.62% |
| CC(c1ccon1)N(C)C(=O)CCc1nnc(Cc2ccc(-c3ccccc3)cc2)o1 (stereo not drawn) | -21.7% |
| O=C(COc1ccc(Cl)cc1)N1CCCC1 | -7.47% |
| N#Cc1ccc(CSc2nnc(COc3ccccc3)n2-c2ccccc2)cc1 | -52.3% |
| OCC1(Cc2ccccc2)CCCN(Cc2ccc3c(c2)OCCO3)C1 (stereo not drawn) | -24.6% |
| Cc1ccnc(NS(=O)(=O)c2ccc(NC(=O)Cc3ccccc3)cc2)n1 | 5.26% |
| CCCN(CC1CC1)C(=O)COC(=O)c1[nH]c(C)c(C(=O)OCC)c1C | -5.5% |
| CC(C(=O)Nc1ccccc1-c1ccccc1)N1CCN(C(=O)c2ccccc2)CC1 (stereo not drawn) | -66.9% |
| Cc1nc2ccccc2c(=O)n1C1CCCCCC1 | -7.64% |
| Cc1ccc(NC(=O)CS(=O)(=O)c2c[nH]c3ccccc23)c(C)c1 | 11.9% |
| Cc1ccc(C(=O)c2c3ccc(C(F)(F)F)cc3[n+]([O-])n2CCCC(N)=O)cc1 | -62.9% |
| Cl.O=C(CNC1=NCCC1)c1ccc(Cl)cc1 | -12.2% |
| Cc1cccnc1NC(=O)c1cccc(S(=O)(=O)NCc2ccccc2)c1 | -14.9% |

| Structure (SMILES) | hERG current change (%, negative = inhibition) at 10uM |
| --- | --- |
| Cc1cc(C)nc(N2CCCC(C(=O)NCc3cccc(C(F)(F)F)c3)C2)n1 (stereo not drawn) | 16.7% |
| CCOc1ccc(CCNC(=O)CN2C(=O)COc3ccc(S(=O)(=O)N4CCOCC4)cc32)cc1 | -6.84% |
| CCc1ccccc1Nc1nc(-c2cccnc2)cs1 | -3.32% |
| CN(CC(=O)Nc1ccc(F)cc1)C(=O)COC(=O)CSc1ccc(F)cc1 | -16% |
| Cc1ccc(OCCCCNC(C)(C)C)c([N+](=O)[O-])c1.O=C(O)C(=O)O | -4.42% |
| COc1cccc2c(N/N=C/c3ccccc3)cc(C)nc12 | -9.04% |
| CCOC(=O)C1(Cc2ccc(Cl)cc2)CCN(C(=O)c2cc(C)nc(C)n2)CC1 | -38.1% |
| Cc1sc2nc(SCc3ccccc3)n(Cc3ccco3)c(=O)c2c1C | -2.09% |
| CCOC(=O)C(c1ccccc1)N1CCN(c2ccc(OC)cc2)CC1 (stereo not drawn) | 4.91% |
| O=C(Nc1ccc(Cl)cc1)[C@@H]1[C@@H]2C(=O)N(c3cccc(F)c3)C(=O)[C@@H]2[C@H]2C=CC=NN21 | -9.36% |
| CN(C)CCCN(C(=O)c1ccco1)c1nc(-c2ccc(Cl)cc2)cs1.Cl | -72.5% |
| C#CC[N+](C)(C)CC#Cc1ccc(C)cc1.[Br-] | 6.33% |
| Cl.Clc1ccc(CNC2CCCC2)cc1 | -13.1% |
| Cc1nc(N2CCOCC2)c2oc3ccccc3c2n1 | -9.35% |
| CC(=NCC1CCCO1)C1=C(O)CC(C)(C)CC1=O (stereo not drawn) | -5.04% |
| O=C(Cn1cc[n+](CC(=O)c2ccccc2)c1)c1ccccc1.[Br-] | 0.024% |
| Cc1ccc(C(=O)C2CCN(CC(=O)NCc3ccc(F)cc3)CC2)cc1 | -53.3% |
| CCC(C)[C@H](NC(=O)OC(C)(C)C)C(=O)N/N=C/c1ccc2nccnc2c1 (stereo partly drawn) | -13.8% |
| C/C(=N\NC(=O)c1cccc(S(=O)(=O)N2CCCC2)c1)c1ccncc1 | -1.9% |
| CCCc1cc(=O)oc2c3c(cc(OCC(=O)NCCN4CCOCC4)c12)OC(C)(C)CC3 | -18.3% |
| CCOc1ccc(C2CC(c3ccc(CC)cc3)Nc3nc(N)nn32)cc1 (stereo not drawn) | 1.96% |
| N#C/C(=N\O)c1nc(-c2ccccc2)cs1 | 15.9% |
| Cc1cccc(NC(=O)OC2CN3CCC2CC3)c1 (stereo not drawn) | -9.77% |

| Structure (SMILES) | hERG current change (%, negative = inhibition) at 10uM |
| --- | --- |
| O=C(NNC(=O)C12CC3CC(CC(C3)C1)C2)c1csc(N2CCOCC2)n1 | 11.3% |
| Cc1nn(Cc2ccc(Cl)cc2Cl)c(C)c1NC(=O)Cn1nc([N+](=O)[O-])c(Cl)c1C | 1.33% |
| CN1C(=O)c2c(sc3c2CC(C)(C)SC3)N2CCN=C12.Cl | -72.6% |
| COc1ccc(NC(=O)c2cc([N+](=O)[O-])ccc2N2CCCC2)cc1 | -1.73% |
| O=C(CSc1nc2ccccc2c(=O)n1-c1ccccc1)NCc1ccc2c(c1)OCO2 | 3.23% |
| COc1ccc(O)c(CN2CCN(CCc3ccccc3)C(CCO)C2)c1 (stereo not drawn) | -54.6% |
| O=C(CNC(=O)c1cccs1)NCC(=O)OCc1ccccc1Cl | 2.85% |
| COCCOC(=O)c1c(N)n(Cc2ccccc2)c2nc3ccccc3nc12 | -36.5% |
| COc1ccc(-c2sc(Nc3ccccc3)n[n+]2-c2ccc(F)cc2)cc1Br.[Cl-] | 4.03% |
| CCOC(=O)c1cc(-c2ccccc2)sc1NC(=O)CC | 1.19% |
| Cc1cnc2c(c1)C(=O)c1ccccc1-2 | 13.6% |
| CCc1nc(N2CCN(C(=O)c3ccco3)CC2)c2c3c(sc2n1)CCCC3 | -65.3% |
| CC(=O)Nc1ccc(S(=O)(=O)NCCC(=O)Nc2cc(C)ccn2)cc1 | 7.68% |
| O=C(Nc1ccccc1)/C(=C\c1cccs1)NC(=O)c1ccccc1 | 9.9% |
| O=C(N/N=C/c1ccc[nH]1)c1cc(-c2cccs2)nc2ccccc12 | 0.659% |
| O=C(Nc1nnc(-c2ccccc2F)s1)Nc1ccccc1F | 23.3% |
| COc1ccc(/C=C2\C(=O)NC(=O)N(CCC3=CCCCC3)C2=O)c(OC)c1 | 24.6% |
| CC(=O)c1cccc(NC(=O)c2cc(C)nn2-c2ccccc2)c1 | -21% |
| O=C(N/N=C\c1cccc(Cl)c1)c1ccc(Cn2cccn2)o1 | -71.2% |
| NC(=O)C1CCN(Cc2cccc(OCc3ccccc3)c2)CC1.O=C(O)C(=O)O | -12% |
| CC(NCC1(N2CCOCC2)CCCCC1)C(=O)N1CCc2ccccc21.O=C(O)C(=O)O (stereo not drawn) | -5.73% |
